From the supplement of paper PMC10127200
Counter-ions that a name gives are not always drawn.

What was measured:
Assay in all cases: Euclidean distance of Cell Painting phenotypic profile (signed KS, 77 features) to DMSO centroid (dimensionless distance); 5 or 10 uM (library dependent); higher = stronger phenotypic change vs DMSO (phenoactivity)
Conditions in all cases: 48 h
786-O = test system: 786-O
In short: (§1)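 Library compounds were applied at 10 or 5 uM, depending on the library, with 0.1% DMSO final, for 48 h to five cancer lines and a healthy fibroblast line. After staining, cells were imaged confocally at 20X across 9 fields per well, and Harmony extracted 77 features, each scored as a signed Kolmogorov-Smirnov statistic against vehicle wells on the same plate. Phenoactivity is the Euclidean distance between each profile and the median vehicle profile, with profiles first plate-position corrected, correlation-weighted and averaged over replicates at the top dose.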

A549 = test system: A549
In short: as §1

DU145 = test system: DU145
In short: as §1

FB = test system: FB
In short: as §1

HEPG2 = test system: HEPG2
In short: as §1

OVCAR4 = test system: OVCAR4
In short: as §1

Compound | Euclidean distance (786-O) | Euclidean distance (A549) | Euclidean distance (DU145) | Euclidean distance (FB) | Euclidean distance (HEPG2) | Euclidean distance (OVCAR4)
CCc1c(C)[nH]c2c1C(=O)C(CN1CCOCC1)CC2 (configuration not stated) [Molindone hydrochloride] | 1.11 | 0.479 | 0.934 | 0.703 | 0.317 | 0.874
OC(CCCN1CCCCC1)(c1ccccc1)c1ccccc1 [Diphenidol HCl] | 1.04 | 0.66 | 0.884 | 0.867 | 0.89 | 1.09
Cc1cc(-n2c(=O)[nH]c(=O)n(C)c2=O)ccc1Oc1ccc(SC(F)(F)F)cc1 [Toltrazuril] | 1.07 | 0.597 | 0.914 | 0.686 | 0.651 | 1.41
OC1(c2ccc(Cl)c(C(F)(F)F)c2)CCN(CCCC(c2ccc(F)cc2)c2ccc(F)cc2)CC1 [Penfluridol] | 4.2 | 4.66 | 5.91 | 3.4 | 4.97 | 4.03
CN1CCN(c2ccc3nc(-c4c(N)c5c(F)cccc5[nH]c4=O)[nH]c3c2)CC1 [Dovitinib (TKI-258) Dilactic Acid] | 2.81 | 3.4 | 2.01 | 4.28 | 0.932 | 1.96
OC(CCN1CCCC1)(c1ccccc1)C1CCCCC1 (configuration not stated) [Procyclidine HCl] | 0.828 | 0.891 | 0.562 | 1.87 | 1.33 | 0.869
O=c1c(-c2ccc(O)cc2)coc2cc(O)ccc12 [Daidzein] | 0.746 | 0.736 | 0.716 | 0.782 | 0.606 | 1.13
CC[C@H]1OC(=O)[C@H](C)[C@@H](O[C@H]2C[C@@](C)(OC)[C@@H](O)[C@H](C)O2)[C@H](C)[C@@H](O[C@@H]2O[C@H](C)C[C@H](N(C)C)[C@H]2O)[C@](C)(O)C[C@@H](C)CN[C@H](C)[C@@H](O)[C@]1(C)O [Azathramycin] | 1.51 | 0.559 | 0.734 | 0.693 | 1.08 | 0.873
CN(C)CCCN1c2ccccc2Sc2ccc(C(F)(F)F)cc21 [Triflupromazine hydrochloride] | 1.77 | 1.63 | 1.6 | 2.36 | 1.76 | 1.47
O=C(Nc1cccnn1)N1CCC(=Cc2cccc(Oc3ccc(C(F)(F)F)cn3)c2)CC1 | 1.52 | 1.02 | 1.2 | 0.799 | 1.66 | 1.21
COc1cc2ncnc(Oc3cccc(NC(=O)Nc4cc(C(C)(C)C(F)(F)F)on4)c3)c2cc1OC | 0.889 | 2.41 | 1.19 | 1.02 | 0.923 | 1.88
CCOC(=O)Nc1ccc(NCc2ccc(F)cc2)nc1N [Flupirtine maleate] | 1.54 | 3.24 | 1.53 | 1.25 | 0.854 | 1.37
CCc1ccc(CCOc2ccc(CC3SC(=O)NC3=O)cc2)nc1 (configuration not stated) [Pioglitazone] | 0.465 | 0.586 | 0.944 | 0.666 | 0.336 | 0.891
CN1C(C(=O)Nc2ccccn2)=C(O)c2ccccc2S1(=O)=O [Piroxicam] | 0.732 | 0.909 | 0.966 | 0.725 | 1.06 | 0.704
CCn1cc(-c2ccnc3[nH]c(-c4cccc(CN(C)C)c4)cc23)c(-c2ccc(NC(=O)N(C)C)cc2)n1 | 2.56 | 2.73 | 2.29 | 3.38 | 2.7 | 2.8
Nc1nc(Cl)nc2c1ncn2[C@H]1C[C@H](O)[C@@H](CO)O1 [Cladribine] | 2.58 | 3.28 | 2.27 | 3.14 | 2.67 | 3.21
CCCCCCCN(CC)CCCC(O)c1ccc(NS(C)(=O)=O)cc1 (configuration not stated) [Ibutilide Fumarate] | 1.19 | 0.555 | 1.13 | 1.27 | 1.2 | 1.47
CO/N=C(/C(=O)N[C@@H]1C(=O)N2C(C(=O)OCOC(=O)C(C)(C)C)=C(C)CS[C@H]12)c1csc(N)n1 [Cefetamet pivoxil hydrochloride] | 1.66 | 1.04 | 1.11 | 0.939 | 0.729 | 0.914
CS(=O)(=O)OCCCCOS(C)(=O)=O [Busulfan] | 1.22 | 0.648 | 0.667 | 0.953 | 0.977 | 1.95
N[C@@H](Cc1cc(I)c(Oc2ccc(O)c(I)c2)c(I)c1)C(=O)O [Triiodothyronine] | 1.04 | 1.57 | 1.08 | 0.968 | 0.865 | 1.58
O=C(O)Cc1ccc(-c2ccccc2)cc1 [4-Biphenylacetic acid] | 1.14 | 1.09 | 1.65 | 1.66 | 0.638 | 1.62
CCCCOC(=O)c1ccccc1Nc1cccc(C(F)(F)F)c1 [Ufenamate] | 1.52 | 0.505 | 1.4 | 1.25 | 0.931 | 1.83
CN(C)CCc1c[nH]c2ccc(C[C@H]3COC(=O)N3)cc12 [Zolmitriptan] | 1.26 | 1.23 | 1.25 | 0.876 | 0.663 | 1.74
CCCCCCCCCCCCCCCCCC(=O)O [Stearic acid] | 1.24 | 1.11 | 0.794 | 1.08 | 0.463 | 0.768
COc1ccc2c(c1)c(CC(=O)O)c(C)n2C(=O)c1ccc(Cl)cc1 [Indomethacin] | 1.44 | 0.49 | 1.66 | 0.86 | 1.8 | 1.2
COc1cc(N)c(Cl)cc1C(=O)NC1CCN(Cc2ccccc2)CC1 [Clebopride (malate)] | 1.13 | 0.613 | 1.21 | 1.12 | 0.547 | 0.852
COc1cc(NS(=O)(=O)c2ccc(N)cc2)ncn1 [Sulfamonomethoxine] | 0.83 | 0.926 | 0.778 | 0.916 | 0.669 | 1.12
